The experiment deals with Plasmodium falciparum NF54 stage V gametocytes. Kind of experiment: viability index relative to DMSO control (fraction); higher = less gametocyte killing. The following applies: 2.5 µM, library set: Broad Institute DOS, incubation time: 72 h. An outline of the steps:
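P. falciparum NF54 stage V gametocytes (serum-free medium, 0.75% gametocytemia, 1.25% hematocrit) were exposed to compound at 2.5 µM for 72 hr at 37°C under low oxygen, then stained with MitoTracker Red CMXRos and saponin for one to two hours. Red particles of 20–70 µm2 in one field per well were counted, and the viability index is that count scaled to the plate mean of solvent-only wells.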

± gives the uncertainty stated by the source. Whole data set: some 9,900 compounds, median “viability index relative to DMSO control” near 1, cut for the lowest 2% near 0.85. The list comes from a sample in which the lowest values are over-represented; it also holds similar structures and randomly drawn compounds.

Take `CC(C)CC#Cc1ccc([C@H]2[C@H](CO)N3CCCCN(C(=O)Nc4ccccc4)C[C@@H]23)cc1`: the viability index was found to be 0.935 ± 0.034. As for `C[C@@H]1CN([C@H](C)CO)C(=O)c2cccc(NC(=O)c3nc4ccccc4s3)c2O[C@H]1CN(C)C(=O)Nc1ccc2c(c1)OCO2`, the figure is 0.9047 ± 0.0069; as for `Cc1cc(C(=O)Nc2ccc3c(c2)C(=O)N(C)[C@H]2CC[C@H](CC(=O)O)O[C@@H]2CO3)no1`, 0.927 ± 0.12; as for `CC(=O)N1CC2(C1)[C@@H](c1ccc(-c3ccc(F)cc3)cc1)[C@@H](CO)N2CC1CC1`, 1.08 ± 0.023.

Take `O=C(Nc1ccccc1F)N1CC(=O)N2[C@@H](CO)[C@H](c3ccc(-c4cccnc4)cc3)[C@@H]2C1`: the viability index is 1.08 ± 0.028. The figure for `COc1cccc(S(=O)(=O)N2CCCCN3[C@H](CO)[C@H](c4ccc(C#CCC(C)C)cc4)[C@@H]3C2)c1` is 1 ± 0.078; for `Cc1cccc(-c2ccc([C@H]3[C@@H]4CN(Cc5cccc(F)c5)C[C@H]3N4)cc2)c1` it is 1.053 ± 0.0043; for `Cc1cccc(S(=O)(=O)N2CC[C@@H]3[C@@H](CO)Nc4ccc(-c5ccccc5F)cc4[C@@H]32)c1` it is 1.18 ± 0.029. As for `COc1ccccc1CN1C[C@@H](C)[C@H](OC)CN(C)C(=O)c2cc(NC(=O)Nc3ccccc3OC)ccc2OC[C@H]1C`, the figure is 1.02 ± 0.091; as for `Cc1ccc(S(=O)(=O)Nc2ccc3c(c2)C(=O)N(C)[C@@H]2CC[C@H](CC(=O)NCCc4ccncc4)O[C@H]2CO3)cc1`, 1.04 ± 0.026; as for `CCc1nc(N2[C@H](C#N)[C@@H](c3ccccc3-c3ccccc3C)[C@@H]2CO)sc1C`, 1.07 ± 0.088. As for `C[C@@H]1CN([C@H](C)CO)C(=O)c2cccc(NC(=O)Nc3ccc(F)cc3)c2O[C@H]1CN(C)S(=O)(=O)c1ccc(Cl)cc1`, the figure is 0.92 ± 0.22; as for `Cc1ccc(S(=O)(=O)N(C)C[C@H]2Oc3cc(C#CC4CCCC4)ccc3S(=O)(=O)N([C@@H](C)CO)C[C@H]2C)cc1`, 0.713 ± 0.03; as for `C[C@@H]1CN([C@@H](C)CO)C(=O)CCCn2cc(nn2)CO[C@@H]1CN(C)S(=O)(=O)c1cn(C)cn1`, 1.07 ± 0.062.

As to `O=C(Nc1cccc(F)c1)N1CCCCN2[C@H](C1)[C@H](c1ccc(C#Cc3cccnc3)cc1)[C@@H]2CO`, the viability index amounted to 0.836 ± 0.036. For `O=C(Nc1cccc(Cl)c1)N1C[C@H]2[C@@H](c3ccccc31)[C@@H](CO)N2Cc1cccnc1`, the viability index was determined as 1.06 ± 0.092. The figure for `O=C(Cc1cccnc1)N1CC(=O)N2[C@@H](CO)[C@H](c3ccc(/C=C/c4ccccc4)cc3)[C@@H]2C1` is 1.015 ± 0.0057. As for `COc1ccc2c3c([nH]c2c1)[C@@H](CO)N(C[C@]31CN(C1)C(=O)Cc1cccnc1)S(C)(=O)=O`, the figure is 1.06 ± 0.048; as for `COC(=O)c1ccc(CN2CC(=O)N3[C@H](CO)[C@@H](c4ccc(-c5cccnc5)cc4)[C@H]3C2)cc1`, 0.986 ± 0.01. The figure for `COc1ccc(-c2ccc([C@H]3[C@@H]4CN(S(=O)(=O)c5ccccc5C)C[C@H]3N4)cc2)cc1` is 0.916 ± 0.068. For `N#Cc1ccc(-c2ccc([C@@H]3[C@@H]4CN(C(=O)Nc5ccc6c(c5)OCO6)C[C@H]3N4)cc2)cc1`, the viability index worked out at 0.56 ± 0.15.

`Cc1noc(C)c1NC(=O)N[C@H]1C=C[C@H](CC(=O)Nc2ccc(-c3ccccc3)cc2)O[C@H]1CO` registered a viability index of 1.0744 ± 0.00039. The figure for `CC(C)C#Cc1ccc([C@@H]2[C@@H](CO)N(C(=O)c3cccc(F)c3)[C@H]2C#N)cc1` is 1.17 ± 0.073.

`C[C@H]1CN([C@@H](C)CO)C(=O)c2cccc(NC(=O)C3CCOCC3)c2O[C@@H]1CN(C)C(=O)Nc1cccc2ccccc12` returned a viability index of 1.03 ± 0.11. The figure for `Cc1noc(C)c1NC(=O)N(C)C[C@@H]1OCc2cnnn2CCCC(=O)N([C@H](C)CO)C[C@@H]1C` is 1.09 ± 0.08.

The compound `C[C@@H]1CN([C@H](C)CO)C(=O)c2c(c3ccccc3n2C)-c2ccccc2CO[C@H]1CN(C)C(=O)[C@@H](Cc1ccccc1)N(C)C` came in with a viability index of 1.14 ± 0.11.

As to `CO[C@@H](CN(C)C(=O)c1cc(Cl)cc(Cl)c1)[C@@H](C)CN(C(=O)Nc1ccc(F)cc1)[C@@H](C)CO`, the viability index was found to be 1.04 ± 0.018.

In turn, `Cc1ccccc1S(=O)(=O)N1C[C@@H]2N[C@H](C1)[C@H]2c1ccc(-c2cccc(C#N)c2)cc1` gave a viability index of 1.03 ± 0.033. The figure for `COc1ccc(S(=O)(=O)Nc2ccc3c(c2)CC(=O)N([C@@H](C)CO)C[C@@H](C)[C@@H](CN(C)Cc2ccc(C(=O)Nc4ccccc4N)cc2)O3)cc1` is 0.844 ± 0.012; for `C/C=C/c1ccc2n(c1=O)C[C@@H]1[C@@H](CO)[C@H](C(=O)NCC)N(Cc3cccc(F)c3)[C@H]21.C/C=C\c1ccc2n(c1=O)C[C@@H]1[C@@H](CO)[C@H](C(=O)NCC)N(Cc3cccc(F)c3)[C@H]21` it is 0.99 ± 0.091.

`COc1ccccc1-c1ccc2n(c1=O)C[C@@H]1[C@@H](CO)[C@H](C(=O)N3CCOCC3)[C@H]2N1CC1CC1` showed a viability index of 1.04 ± 0.016. For `COc1ccc(CN(C)C[C@@H]2OCc3cnnn3CCCC(=O)N([C@H](C)CO)C[C@@H]2C)cc1`, the viability index was found to be 0.963 ± 0.038. As for `Fc1cccc(-c2ccc([C@@H]3[C@@H]4CN(Cc5cncnc5)C[C@H]3N4)cc2)c1`, the viability index came to 1.04 ± 0.06.

`C[C@@H]1CCCCO[C@@H](CN(C)C(=O)Nc2cccc3ccccc23)[C@H](C)CN([C@@H](C)CO)C(=O)c2cc(NC(=O)CCC(F)(F)F)ccc2O1`: the viability index was determined as 1 ± 0.061.

The values are drawn from the supplement of paper PMC4723716.
